Compound activity (PubChem)
IL-1B inflam inh = inflammasome signaling inhibition, IL-1 beta readout; AID 743279; activity change, % at 57.5 µM; 360,000 compounds, 4.7% hits; THP-1 LPS/ATP IL-1B secretion, AlphaLISA, 16 h; stronger effect = lower value; in the data active = activity change below about -50%; inconclusive = mostly about -30% to -49%
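Secreted IL-1B measured by AlphaLISA bead assay after 16 h compound exposure of THP-1 cells; compounds (final up to 57.5 uM) added 1 h before LPS (250 ng/mL) and ATP (1.25 mM) stimulation; lower signal means less secretion.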
DT40 TDP1 no CPT = qHTS for Inhibitors of human tyrosyl-DNA phosphodiesterase 1 (TDP1): qHTS in cells in absence of CPT; DT40 Tdp1-/- hTDP1 cells, no CPT, ATP luminescence, 48 h; Potency, µM (series often up to 46.2 µM), actives largely listed as inhibitors; 420,000 compounds, 15% hits; also: nearly all actives have a fitted effect of over 55% in size
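Camptothecin absent (DMSO only). Human TDP1-complemented DT40 knockout cells, 400 cells/well, 37 °C for minimum 48 hr; ATP measured via CellTiter-Glo, 30 min dark incubation, luminescence.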
D3 antag = blocks the human D3 dopamine receptor; D3R cells, DiscoveRx beta-arrestin luminescence, antagonist mode; stronger effect = lower value; P35462; 360,000 compounds, 2.5% hits; max response, negative = inhibition, %; in the data active = max response below about -50%; inconclusive = no clear call, values can overlap the other calls
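Cells expressing the human receptor were seeded at 1500 cells/well, incubated overnight at 37 degrees C in 5% CO2, then exposed to library compounds with dopamine controls for 90 minutes at 37 degrees C before luminescent detection.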
TDP1 cell CPT = DT40-hTDP1 cell growth loss with CPT; Potency, µM (top dose mostly 46.2 µM), usual class: inhibitors; chicken DT40 Tdp1-/-;hTDP1 cells + 20 nM CPT, ATP luminescence, 48 h; 420,000 compounds, 12% hits; AID 686979; also: nearly all actives have a fitted effect of over 55% in size
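Chicken DT40 Tdp1-/- cells complemented with human TDP1, 400 cells/well, exposed to compounds plus 20 nM camptothecin for at least 48 h at 37 C; viability read as ATP content by CellTiter-Glo luminescence.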
ClpP mod = qHTS Assay for Activators of ClpP; ATP-dependent Clp protease proteolytic subunit (Bacillus subtilis (strain 168)), P80244; purified B. subtilis ClpP, FRET peptide cleavage, 20 min; Potency, µM (top dose mostly 57.5 µM); 340,000 compounds, 1.9% hits; AID 651965, 2013; active = well fitted falling curve with a large enough effect; inconclusive = small, poorly fitted or top-dose-only effect; inactive = no such curve, though single readings can be large or run the other way; also: the source files actives as falling curves though it sought activators and does not explain the sign; nearly all actives have a fitted effect of over 65% in size
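Buffer: 100 mM Tris/HCl pH8, 100 mM KCl, 0.05% low protease BSA, 2.5% glycerol, 0.01% Tween-20. ClpP 10 microg/mL final; 20 min RT; delta FRET normalized to ADEP and DMSO controls.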
DRD3 agonist = activates the human D3 dopamine receptor. P35462. D3R DiscoveRx beta-arrestin cells, luminescence, 90 min. max activation, %. AID 652048. 410,000 compounds, 0.58% hits; in the data active = max activation above about 30%
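Agonist mode: compounds and dopamine controls were applied to plated cells for 90 min at 37 degrees C after an overnight attachment at 1500 cells/well. Luminescent read-out followed 30 - 60 minutes at room temperature with DiscoveRx detection reagent.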
A number is an active result; n = inactive; u = inconclusive; x = no result shown; [ ] = another dose, or the depositor's remark. Compounds with a hit are over-represented: about 21% of the library has one in this group of screens. Unless noted, calls follow the shape of the dose curve; as a rule, active = well fitted inhibition curve with a large enough effect; inconclusive = small, poorly fitted or top-dose-only effect; inactive = flat fitted curve, though single readings scatter.

SMILES	IL-1B inflam inh	DT40 TDP1 no CPT	D3 antag	TDP1 cell CPT	ClpP mod	DRD3 agonist
C/C=C(\C)CN1CCC(Oc2cccc(C(=O)NCc3ccccn3)c2)CC1	n	u	n	n	x	n
COc1ccc(NC(=O)CN(C2CCCCC2)S(C)(=O)=O)cc1OC	n	n	n	n	n	n
Cc1ccc(-c2nnc(/C=C/c3ccccc3)o2)cc1	n	n	n	n	u	n
CC(=O)c1cccc(S(=O)(=O)N2CCCC(c3nc4c(nnn4Cc4cccc(Cl)c4)c(=O)[nH]3)C2)c1 (stereo not given)	u	u	n	u	x	n
C/C(CC(=O)Nc1ccc(Cl)c(Cl)c1)=N\NC(=O)C(=O)N1CCCCC1	n	n	n	n	x	n
O=C(CN1CCN(c2ccccn2)CC1)Nc1ccc(Cl)c(C(F)(F)F)c1	n	18µM	-66	18µM	n	n
CCOC(=O)C1(C)CCCCN1C(=O)c1ccco1 (stereo not given)	n	n	n	n	n	n
O=C(Nc1ccccc1)C1Cc2c(-c3ccc(Cl)cc3)ccnc2O1 (stereo not given)	-51	u	n	u	n	n
CCOc1ccc(-n2c(SCC(=O)Nc3cc(C)ccc3C)nc3c([nH]c4ccccc43)c2=O)cc1	x	16µM	x	13µM	n	n
COc1ccccc1CCC(=O)Nc1ccc2c(c1)c(=O)n(C)n2C	n	n	n	u	n	n
c1ccc2c(-c3nc(-c4ccncc4)no3)cccc2c1	n	n	n	n	31.6µM	n
NNC(=O)CN1C(=O)Nc2ccc(Br)cc2C1c1ccccc1 (stereo not given)	n	n	n	n	n	n
COc1ccc(C(=O)CSc2nnc(CN3CCCCC3)n2-c2ccc(Cl)cc2)cc1OC	n	21µM	n	u	n	n
CCCCn1cnc2c(SCc3ccc(Br)cc3)nc(N)nc21	-84	u	n	u	x	n
O=C(NCc1cccs1)C(=O)NCC(c1ccco1)N1CCN(c2ccccc2F)CC1 (stereo not given)	n	u	n	23µM	n	73
CC1CCc2c(sc3ncnc(N4CCOCC4)c23)C1 (stereo not given)	n	u	n	u	n	n
Cn1c(SCC(=O)NC2CCCCC2)nnc1-c1ccccc1O	n	n	n	n	n	n
Cc1csc(/C(=N/OC(=O)c2ccco2)C(N)=O)n1	n	n	n	n	n	n
OC1CCN(Cc2ccc3c(c2)CN(Cc2ccc(Oc4ncccn4)cc2)CCO3)CC1	x	n	x	n	x	x
O=C(CSc1c2c(nc3ccccc13)CCCC2)NCc1ccco1	n	n	n	n	n	n
CN(C)c1ccc(/C=C/c2ccnc3cc(Cl)cc(Cl)c23)cc1	x	u	x	u	n	x
CC1CCN(c2ncnc3c2cnn3-c2ccc(F)cc2)CC1	x	u	x	n	n	n
O=S(=O)(c1ccccc1)N1CCC[C@@]2(CCN(Cc3ccccc3)C2)C1	x	n	x	n	x	x
CC(C)(C)c1ccc(Oc2ccc(NC(=O)c3ccco3)cn2)cc1	n	1.6µM	n	1.8µM	n	n
N#Cc1nc(-c2cccc3ccccc23)oc1NCCN1CCCCC1	u	16.4µM	u	18.4µM	u	n
SMILES	IL-1B inflam inh	DT40 TDP1 no CPT	D3 antag	TDP1 cell CPT	ClpP mod	DRD3 agonist
CCOc1cc(C(=O)Nc2ccc3nc(Nc4cccc(Cl)c4)cc(C)c3c2)cc(OCC)c1OCC	x	6.5µM	x	4.6µM	n	n
CCOc1ccc(CCNC(=O)c2nnc(Cc3cc(OC)c(OC)c(OC)c3)o2)cc1OCC	x	u	x	20.6µM	n	n
COC(=O)[C@]12CCCCC=C1N(Cc1ccc3c(c1)OCO3)C(=O)[C@H](CC(=O)N1CCCC1)C2	n	u	n	u	n	n
O=C(NC1CCCCC1)C(c1ccnc2ccccc12)n1c(=O)c(-c2ccco2)nc2ccccc21 (stereo not given)	n	13µM	u	13µM	n	n
Cn1c2ccccc2c2nnc(SCC(=O)Nc3cccc(O)c3)nc21	n	u	n	u	n	n
Cc1csc2ncnc(NC3CCN(Cc4ccccc4)CC3)c12	u	0.651µM	-89.9	1.03µM	x	n
O=C(NCC(c1ccco1)N1CCN(c2ccc(F)cc2)CC1)c1ccco1 (stereo not given)	n	u	n	u	n	n
O=C(CSc1nc2ccccc2s1)N1N=C(c2cccs2)CC1c1ccc(F)cc1 (stereo not given)	n	u	n	u	28µM	n
Cc1cc(C)n(-c2ccc(C(=O)N3CCN(S(=O)(=O)c4ccc(C(C)C)cc4)CC3)cc2)n1	u	15µM	n	u	n	n
COc1cccc(-c2ccnc(-n3ncc(C(=O)NCc4cccnc4)c3C3CC3)n2)c1	x	u	x	n[9.04 µM]	x	x
CC(O)(c1ccc(F)c(F)c1)c1nc(-c2ccccc2)cs1 (stereo not given)	n	13µM	n	u	n	n
CCCCCCCCCCCC(=O)OC[C@@H](O)C1OC[C@H](O)[C@H]1O (stereo not given in full)	x	n	x	n	x	n
COc1ccc(CN2CCc3c(c(=O)n4ncc(C(=O)N5CCN(c6ccc(F)cc6)CC5)c4n3C)C2)cc1	x	1.8µM	x	2.3µM	u	n
CCCCN(C=O)c1c(CC)nc2c(OCc3cc(Cl)cc(Cl)c3)cccn12	n	u	u	u	n	n
CC1(C)CC(NC(=O)c2cccc(Cl)c2)CC(C)(C)N1	n	n	n	n	n	n
CC1=NN(C(=O)c2cc(C)nn2C)C(O)(C(F)(F)F)C1 (stereo not given)	n	0.92µM	n	0.65µM	n	n
CCN(c1ccccc1)S(=O)(=O)c1ccc(C(=O)N(CCCN(C)C)c2nc3c(C)cccc3s2)cc1	-71	u	n	u	n	n
CC(=O)Nc1nonc1-c1nnc(SCC(=O)Nc2ccc(C)c(Cl)c2)n1-c1ccccc1	x	16µM	x	u	n	n
CCOc1ccc(C2=NC(c3ccncc3)=Nc3ccc(C)cc3N2)cc1OCC	x	18.4µM	x	u	n	n
CCc1ccc2oc(-c3cccc(NC(=O)COc4ccccc4Cl)c3)nc2c1	x	n	x	n	u	n
NC(=O)COC(=O)CSc1ccc2ccccc2c1	n	n	n	n	x	n
CNc1ncnc2ccc(-c3ccc4c(c3)OCO4)cc12	x	18µM	x	23µM	x	x
CCCCC[C@H](C)N1C[C@@H](COCc2ccccc2)Oc2cc(N3CC[C@H](O)C3)ccc2S1(=O)=O	n	u	n	u	n	n
